“And” between values parts separate entries of the source, which are not always exact repeats. Identical values can stand only once. Compounds without any hit were thinned out: in the full panel of roughly 83,000, 20% have a hit.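 Each cell line was grown in a 96-well plate and treated with one concentration of compound for 48 hours. Values below 10 were considered active.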 The source made the active and inactive calls.

The test relates to HL-60(TB) leukemia. Nature of the test: NCI-60 one-dose screen, 48 h (100 = growth as untreated, 0 = no growth, -100 = all killed). As to conditions: 10 µM unless noted.
As to `CC(=O)OCC(=O)[C@@]1(O)CC[C@H]2[C@@H]3CC[C@@H]4C[C@H](O)CC[C@]4(C)[C@H]3C(=O)C[C@@]21C`, the growth is 94% (inactive).
Turning to `O=C(c1ccccc1)c1ccc(Oc2ccc([N+](=O)[O-])cc2[N+](=O)[O-])cc1`, the growth is 43.6% (inactive).
Under `Nc1nccc2c1ccn2-c1ccc(NC(=O)Nc2cccc(C(F)(F)F)c2)cc1` stands 117% (inactive).
For the molecule `Cc1ccc2[nH]c(=O)cc(-n3nncc3Cn3c4ccccc4c4ccccc43)c2c1`, the growth was 107% (inactive).
In the case of `O=c1[nH]ncc(Br)c1Br` it was 65.5% (inactive); in that of `CCCCN1CCN(c2ccc3nc(-c4ccc5nc(-c6cc(OC)c(OC)c(OC)c6)[nH]c5c4)[nH]c3c2)CC1`, 85.7% (inactive); in that of `CCCCCn1ncc(-c2c(O)c(O)cc3c(O)c(-c4c(C)cc5c(-c6cnn(CCCCC)n6)c(O)c(O)cc5c4O)c(C)cc23)n1`, -22.3% (active).
Under `CCCN(CCC)C(=O)c1ccc(C)cc1` stands 100% (inactive); under `O=[N+]([O-])c1ccc(NC2CCCCC2)nc1`, 110% (inactive); under `O=C(Nc1ccccc1S)c1ccccc1`, 105% (inactive).
In the case of `CSc1ccc(C(=O)C[n+]2cccc(C)c2)cc1` it was 102% (inactive).
With `O=C(CCl)Nc1ccc2c(c1)C(=O)c1ccccc1C2=O`, the growth is 12.7% (inactive).
Under `Cc1sc(N=Nc2ccc(N(C)C)cc2)[n+]([O-])c1C` stands 92.7% (inactive); under `Cc1ccc2nc3ccccc3c(NCc3ccccc3)c2c1`, 40.6% (inactive); under `CN(C)CCCn1c2c(c3ncccc3c1=O)C(=O)c1ccccc1-2`, 45.6% (inactive).
Under `CCCCCC(=O)OCC(=O)O[C@@H]1C[C@]2(C(C)C)O[C@@]1(C)[C@@H]1CC[C@@H](C)[C@H]1[C@@H]2OC(=O)/C=C/c1ccccc1` stands 78.5% (inactive); under `Cc1cc2c(F)c(Oc3ncnn4cc(OC[C@@H](C)OC(=O)[C@H](C)N)c(C)c34)ccc2[nH]1`, 12.6% (inactive).
For `CCN(CC)C(=S)SC(SC(=S)N(CC)CC)C(=O)c1nnn(-c2ccc([N+](=O)[O-])cc2)c1C`, the growth is 82.4% (inactive).
As for `COc1ccc(-c2oncc2-c2cc(OC)c3c(c2)OCO3)cc1`, the growth was -6.72% (active).
Under `CC1=CC(=C(c2ccc(N)cc2)c2ccc(N)cc2)C=CC1=N` stands -13.5% (active) and 47.8% (inactive).
Under `CCC[C@H](N[C@@H](C)C(=O)N1[C@H](C(=O)O)C[C@@H]2CCCC[C@@H]21)C(=O)OCC` stands 116% (inactive).
In the case of `Cn1cc(-c2csc(-c3cn(CCCN4CCCCC4)c4ccc(Br)cc34)n2)c2cccnc21` it was 0.828% (active).
As for `COc1ccc(CCN(C)CCCC(C#N)(c2ccc(OC)c(OC)c2)C(C)C)cc1OC` (centres undefined), the growth is 92.4% (inactive) and 72.5% (inactive) and 104% (inactive).
Under `Cc1ccc(NC(=O)Cn2cc(CN3CCN(c4ccnc5cc(Cl)ccc45)CC3)nn2)cc1` stands 87% (inactive).
As to `O=C1Nc2ccccc2/C1=C/c1cccn1CCCCn1c2ccccc2c(=O)c2ccccc21`, the growth is 60.2% (inactive).
Under `C/C(=C\C(=N\N=C(N)N)c1ccc(Cl)cc1)c1ccc(Cl)cc1` stands -68% (active); under `Cn1c2c(cc(S(=O)(=O)c3ccccc3)c1=O)CCc1c-2cnn1-c1ccccc1Cl`, 95.3% (inactive); under `O=C1COCCN1c1ccc(Nc2nc(Cl)nc(OCc3cn(Cc4ccccc4)nn3)n2)cc1`, 40.3% (inactive).
`COc1ccc(CNC(=O)[C@H](O)[C@@H](N)Cc2ccccc2)cc1`: the growth is 102% (inactive).
In the case of `CN1CCN(Cc2ccc(NC(=O)c3cnc(F)c(C#Cc4cnc(N)c5ncccc45)c3)cc2C(F)(F)F)CC1` it was -9.84% (active); in that of `O=C1/C(=C/c2ccc([N+](=O)[O-])cc2)Oc2ccc(O)cc21`, 86.1% (inactive); in that of `C/C(=C(/c1ccc(Cl)cc1)c1ccc(OCCN2CCCC2)cc1)c1ccc(Cl)cc1`, 69.5% (inactive).
As for `CC(=O)N1N=C(C2C(=O)N(C)C(=O)N(C)C2=O)CC1c1ccccc1C(=O)O` (centres undefined), the growth was 92.2% (inactive).
Consider `Oc1cccc(Nc2nccc(-c3ccc4ccccc4c3)n2)c1`, for which the growth was 0.229% (active).
Under `O=[N+]([O-])c1ccc(N/N=C\c2cc(Br)ccc2O)nc1` stands 11.7% (inactive) and -8.74% (active).
As to `Cn1cnc2c(N3CCN(C(=O)OCc4ccc5c(Cl)cc(Cl)c(O)c5n4)CC3)nc(Cl)nc21`, the growth is 66% (inactive).
Under `COc1cc(-c2nnc(-c3c(-c4ccc(F)cc4)nc4ccccn34)o2)cc(OC)c1OC` stands 102% (inactive); under `Cc1ccc(S(=O)c2ccc([N+](=O)[O-])c3nonc23)cc1` (centres undefined), 33.2% (inactive).
Under `CCN(CC)c1ccc(/C=C/C(=O)c2ccc(Nc3nc(Nc4ccccc4)nc(Nc4ccccc4)n3)cc2)cc1` stands 45.6% (inactive).

The values are drawn from PubChem BioAssay (NCI).
